Sampled rows, rich in hits. Any-hit rate of the full collection: about 12%.
Sfp PPTase inh – qHTS Assay for Inhibitors of Bacillus subtilis Sfp phosphopantetheinyl transferase (PPTase). 4'-phosphopantetheinyl transferase ffp (Bacillus subtilis), Q9F4F7. 310,000 compounds, 3.5% hits. Potency, µM, inactives show largest response in the series, negative = inhibition, usual class: inhibitors. Biochemical Sfp PPTase activity, qHTS;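 note: the enzyme is Sfp with the accession as filed and its product quenches rhodamine fluorescence; 0% = enzyme reaction without inhibitor and -100% = no enzyme wells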
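Compounds were incubated with enzyme (final 15 nM) for 15 min at room temperature before substrate addition started the reaction. Fluorescence at 525 nm excitation, 598 nm emission was recorded immediately and after 30 minutes.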
JMJD2A Tudor – qHTS Assay for Inhibitors of JMJD2A-Tudor Domain. AlphaScreen JMJD2A-Tudor / H3K4me3 peptide binding. Potency, µM (highest dose often 114 µM), for inactives: at the highest dose activity change, negative = inhibition, actives largely listed as inhibitors. 390,000 compounds, 4.4% hits; note: % is set by controls: 0 for no effect and ±100 for the full control effect; nearly all actives have a fitted effect of over 50% in size
BAZ2B inh – qHTS Assay for Inhibitors of BAZ2B; 360,000 compounds, 4.4% hits; AlphaScreen BAZ2B-H3K14Ac peptide displacement; Bromodomain adjacent to zinc finger domain protein 2B (Homo sapiens), Q9UIF8; Potency, µM (top dose mostly 114 µM), for the others: top-dose activity change, negative = inhibition, actives largely listed as inhibitors; note: % is set by controls: 0 for no effect and ±100 for the full control effect; nearly all actives have a fitted effect of over 60% in size
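AlphaScreen luminescence quantifies BAZ2B engagement of H3K14Ac peptide; the protein and biotinylated peptide are both at 50 nM final, buffer PBS pH 7.4 with 0.01% Tween-20, all steps at room temperature.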
G9a inh – qHTS Assay for Inhibitors of Histone Lysine Methyltransferase G9a | Potency, µM (top dose mostly 102 µM), for the others: at the top dose activity, negative = inhibition, usual class: inhibitors | G9a H3K9 monomethylation, AlphaScreen, 2 h | 350,000 compounds, 8.8% hits | Histone-lysine N-methyltransferase EHMT2 (Homo sapiens), Q96KQ7; note: % is set by controls: 0 for no effect and ±100 for the full control effect; nearly all actives have a fitted effect of over 75% in size
Target sequence (Q96KQ7 913-1193 limits assumed): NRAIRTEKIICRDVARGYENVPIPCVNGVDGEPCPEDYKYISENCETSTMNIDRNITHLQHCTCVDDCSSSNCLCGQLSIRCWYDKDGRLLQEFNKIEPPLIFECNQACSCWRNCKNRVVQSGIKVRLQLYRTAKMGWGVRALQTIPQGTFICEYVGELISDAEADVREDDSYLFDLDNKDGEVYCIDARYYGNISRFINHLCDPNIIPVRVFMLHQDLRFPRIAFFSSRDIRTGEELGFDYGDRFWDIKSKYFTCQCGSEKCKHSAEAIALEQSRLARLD
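Chemiluminescent proximity detection of H3K9 monomethylation, read after 10 min bead incubation in the dark. Reaction: 20 nM G9a, 500 nM biotin-H3K9 peptide, 20 uM SAM cofactor, 2 h, room temperature, following 15 min enzyme-compound preincubation.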
HP1b binding inh – HTS for Inhibitors of HP1-beta Chromodomain Interactions with Methylated Histone Tails. AlphaScreen HP1-beta / biotin-H3K9me3 peptide binding. Potency, µM (titrated, usually from 114 µM), for the others: at the top dose activity change, negative = inhibition, most hits filed as inhibitors. AID 540317, 2011. 390,000 compounds, 0.56% hits; note: nearly all actives have a fitted effect of over 70% in size
Target sequence (P83916 whole entry, looked up): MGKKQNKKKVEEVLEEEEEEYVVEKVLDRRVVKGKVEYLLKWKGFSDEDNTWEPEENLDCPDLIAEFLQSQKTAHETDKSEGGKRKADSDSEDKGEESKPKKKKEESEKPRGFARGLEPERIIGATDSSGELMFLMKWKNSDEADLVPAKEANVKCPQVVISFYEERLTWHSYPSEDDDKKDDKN
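AlphaScreen: HP1-beta (50 nM) preformed 30 min with biotin-H3(1-18)K9me3 peptide (50 nM) in PBS pH 7.4, 0.01% Tween-20. Compound added for 30 min at RT, then streptavidin donor/nickel chelate acceptor beads (10 ug/mL) for 30 min.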
* = called active by the depositor; ? = inconclusive; nt = no result shown; [ ] = dose if it differs, or a comment. Calls come from the whole dose curve; as a rule, active = well fitted curve in the direction sought with a large enough effect; inconclusive = small, poorly fitted or top-dose-only effect, or another doubt; inactive = no such curve, though single readings can be large; an effect the other way counts as inactive or inconclusive. Potency is the fitted concentration of half-maximal effect.

SMILES	Sfp PPTase inh	JMJD2A Tudor	BAZ2B inh	G9a inh	HP1b binding inh
Cc1cccc(C(=O)NC2CCN(C#N)CC2)c1	nt	-12.3%	nt	nt	nt
Cc1nnc(SCc2ccccc2)n(N)c1=O	3.8%	-9.2%	-2.1%	12.2%	18.1%
COc1ccc(NC(=O)CN(C)C(=O)Cc2c[nH]c3ccccc23)cc1	nt	-9.0%	-5.6%	-4.3%[59 µM]	16.3%
Nc1nc(=S)c2ncn(C3CCCCC3)c2[nH]1	nt	?	nt	nt	15.0%[57 µM]
CCCC(=O)N(c1ccc2oc(C)c(C(C)=O)c2c1)S(=O)(=O)c1ccc(C)c([N+](=O)[O-])c1	-7.6%	-13.5%	5.1%	-6.9%[59 µM]	34.0%
CC1Sc2ccc(C(=O)NCc3ccccn3)cc2NC1=O (stereo unspecified)	nt	?	-16.5%	?	?
CCn1c(SCc2ccccc2F)nc(=O)c2c(C(=O)OC)cc(C3CC3)nc21	nt	-33.4%	-7.0%	-26.6%[59 µM]	11.2%[57 µM]
CCOc1ccc(NC2CCN(C(C)=O)CC2)cc1	-1.1%	-27.2%	-0.5%	50.1µM*	23.8%
CC(CCc1ccccc1)NC(=O)CN1CCN(c2ccc(O)cc2)CC1 (stereo unspecified)	10µM*	44.7µM*	?	7.94µM*	89.1µM*
COc1cc2c(cc1OC)CN(C(=O)c1ccc3[nH]c(C)c(C)c3c1)CC2	-3.2%	?	50.1µM*	nt	-27.4%
CC(=O)Nc1cccc(NC(=S)Nc2ccc(F)cc2F)c1	39.8µM*	-23.1%	9.6%	?	21.0%
COC(=O)c1cc(=O)n(Cc2ccco2)c(=Nc2ccc(F)c(Cl)c2)s1	?	?	?	35.5µM*	-21.2%
C[N+](C)(C)CCCN1C(=O)CCCC1=O	-24.9%	56.2µM*	?	-52.7%	16.2%
Cc1cc(Cl)c(S(=O)(=O)NC2CCCCC2)cc1OCC(=O)Nc1nncs1	-2.7%	-3.3%	-17.7%	17.8µM*	17.3%
O=C(/C=C/c1ccccc1)N/C(=C/c1ccccc1)C(=O)Nc1ccc(C(=O)O)cc1	11.4%	50.1µM*	-6.0%	1.7%	7.9%
COc1ccc(-c2noc(CN(C)Cc3ccccc3)n2)c(OC)c1OC	11.7%	-3.0%	-0.9%	26.0%	57.5%
COc1cccc(N2CCN(C3C4CC5CC(C4)CC3C5)CC2)c1 (stereo unspecified)	-7.2%	-11.7%	?	50.1µM*	17.4%
Cc1ccc(CNC(=O)C(=O)NCC(c2cccs2)S(=O)(=O)c2ccc(C)cc2)cc1 (stereo unspecified)	nt	-16.6%	-5.2%	?	36.3%
CC(=O)NCCC(=O)Nc1cc(S(=O)(=O)N2CCCCC2)ccc1N1CCCCC1	nt	-11.3%	3.8%	5.7%[12.7 µM]	29.4%
COc1ccc(CNC(=O)Cn2ccc3cc(S(=O)(=O)N4CCCCCC4)ccc32)c(OC)c1	nt	-12.4%	-11.7%	2.0%[59 µM]	61.4%
CN(C)/C=C1\NC(=S)N(c2ccccc2)C1=O	50.1µM*	35.5µM*	-16.4%	7.94µM*	-26.5%
CCn1c(=O)c(C(=O)Nn2c(C)nc3ccccc3c2=O)c(O)c2ccccc21	16.2%	-9.0%	50.1µM*	9.9%[59 µM]	36.6%
O=[N+]([O-])c1ccc(N2CCCCC2)c(-c2nn[nH]n2)c1	-4.0%	-12.0%	?	44.7µM*	18.9%
O=C(Cc1ccccc1)Nc1cccc(N2C(=O)C=CC2=O)c1	-85.6%	20µM*	?	0.355µM*	?
CCOc1cc(/C=N/NC(=O)c2cc(C3CC3)[nH]n2)ccc1O	13.5%	50.1µM*	-26.9%	44.7µM*	-1.2%
SMILES	Sfp PPTase inh	JMJD2A Tudor	BAZ2B inh	G9a inh	HP1b binding inh
O/N=C1/CCc2nonc2/C1=N/O	50.1µM*	?	10µM*	0.708µM*	13.4%
COc1cccc2c1N(C)C(=O)CC21C=CC(=O)C=C1	-15.4%	-14.5%	nt	nt	54.4%
COc1ccccc1NC(=O)CSc1n[nH]c(-c2ccccn2)n1	-8.1%	3.55µM*	4.47µM*	11.9%	23.4%
CCn1c(C)c(/C=N/Nc2nc3ccccc3s2)c2ccccc21	1.5%	31.6µM*	15.8µM*	39.8µM*	?
COCCC(=O)NNS(=O)(=O)c1ccc(Cl)cc1	8.9%	?	4.2%	7.1%[59 µM]	3.4%
NC(=O)C(CC(=O)O)NC(=O)[C@@H]1CCOc2c(I)cc([N+](=O)[O-])cc2C(=O)N[C@@H](CCC(=O)O)C(=O)N[C@@H](CO)C(=O)N1 (stereo partly specified)	30.8%	?	?	7.94µM*	31.7%
Cc1ccc(C)c(Nc2nc(NCc3ccco3)nc3nccnc23)c1	nt	-14.2%	nt	nt	67.2%
CCCN(CCC)C(=O)Cn1c(=O)n(-c2ccc(C)cc2)c(=O)c2ccc(C(=O)NCc3ccccc3Cl)cc21	nt	-0.7%	nt	9.7%[59 µM]	37.5%
COc1ccc(C(=O)N/C(=C/c2ccco2)C(=O)N2CCCCCC2)cc1	89.1µM*	-22.6%	?	35.5µM*	20.8%
Cc1noc(NS(=O)(=O)c2ccc(NC(=O)CSc3nc4c(cc3C#N)CCC4)cc2)c1C	50.1µM*	25.1µM*	?	7.08µM*	-0.9%
O=C1CC(SCCc2nc3ccccc3[nH]2)C(=O)N1c1ccc(F)cc1 (stereo unspecified)	-6.3%	-15.6%	-30.6%	44.7µM*	17.8%
Cc1ccc(NC(=O)CSc2nnc(C3CC3)n2CC2CCCO2)c(C)c1 (stereo unspecified)	2.9%	4.9%	-2.1%	4.2%	34.8%
COc1ccc(C2C(C#N)=C(N)Oc3c2oc(CO)cc3=O)cc1 (stereo unspecified)	56.2µM*	5.9%[11.4 µM]	nt	?	53.9%
CC(C)Cn1c(SCC(=O)Nc2cc(Cl)c(Cl)cc2Cl)nc(O)cc1=O	nt	-16.6%	-6.4%	1.5%	5.3%
CCc1ccc(Oc2c(C(F)(F)F)oc3c(CN4CCN(CC)CC4)c(O)ccc3c2=O)cc1	nt	-15.5%	?	-70.8%[59 µM]	8.7%
COCCN(C(=O)COC(=O)c1ccc2[nH]c(C)c(C)c2c1)c1c(N)n(Cc2ccccc2)c(=O)[nH]c1=O	nt	?	-38.9%	5.7%[0.501 µM]	?
CSCCC(=O)N1CCC(n2nccc2NC(=O)CCc2ccccc2)CC1	5.2%	-5.6%	-3.6%	17.0%[0.501 µM]	25.6%
CCOC(=O)c1cccc(NC(=O)CSc2nnc(CNc3ccc(C)cc3)n2CC)c1	0.0%	-24.4%	50.1µM*	?	12.6%
O=S(=O)(c1ccc(Cl)cc1)N1CN(CC2CCCO2)c2nc3ccccc3nc21 (stereo unspecified)	2.9%	-31.8%	-38.1%	39.8µM*	33.5%
NC(=O)c1cccnc1Oc1ccc(Cl)cc1	-26.6%	-11.4%	-19.9%	nt	12.7%
COc1ccccc1-n1c(SCC(=O)NCc2ccc3c(c2)OCO3)nc2cc([N+](=O)[O-])ccc21	-83.9%	50.1µM*	-36.9%	?	?
